Experimental data reported in PubChem BioAssay AID1159580 (chemical genetic matrix, 2015).
About 2,000 (36%) of roughly 5,500 compounds were called active. Inconclusive results (about 18%) are left out. Cut-off read from the data, not from the text of the source: active = normalized growth mostly below about 0.91 (no sharp cut-off); inconclusive = no clear call, values can overlap the other calls; inactive = mostly above about 0.92. The list shows a part of the results.

Test: chemical genetic growth profiling, strain panel (AID 1159580);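 note: tested at 20 µM; growth read once vehicle control cultures reached saturation at 30 °C; 1 = growth at the plate median or of vehicle wells; lower values mean less growth of the strain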
Details: S. cerevisiae deletion strains, growth OD

Measured: normalized growth

O=P1(NCCCl)OCCCN1CCCl (stereo not given)
inactive: locus YAL021C, strain ccr4, hits give low values 0.964 | locus YAL026C, strain drs2, hits give low values 0.991 | locus YAL030W, strain snc1, hits give low values 0.992 | locus YBL061C, strain skt5, hits give low values 0.993 | locus YBR009C, strain hhf1, hits give low values 1.01 | locus YBR023C, strain chs3, hits give low values 0.987 | locus YBR171W, strain sec66, hits give low values 0.98 | locus YBR231C, strain swc5, hits give low values 1 | locus YBR279W, strain paf1, hits give low values 0.997 | locus YCL011C, strain gbp2, hits give low values 0.975 | locus YCL016C, strain dcc1, hits give low values 0.992 | locus YCL061C, strain MRC1, hits give low values 0.987 | locus YCL069W, strain vba3, hits give low values 0.989 | locus YCR088W, strain abp1, hits give low values 0.971 | locus YDL005C, strain med2, hits give low values 0.995 | locus YDL040C, strain nat1, hits give low values 0.987 | locus YDR001C, strain nth1, hits give low values 0.985 | locus YDR069C, strain doa4, hits give low values 0.995 | locus YDR137W, strain rgp1, hits give low values 0.988 | locus YDR159W, strain sac3, hits give low values 0.982 | locus YDR195W, strain ref2 0.985 | locus YDR297W, strain sur2, hits give low values 0.99 | locus YDR334W, strain swr1, hits give low values 0.969 | locus YDR335W, strain msn5, hits give low values 0.976 | locus YDR392W, strain spt3, hits give low values 1.01 | locus YEL003W, strain gim4, hits give low values 0.983 | locus YEL037C, strain rad23, hits give low values 0.95 | locus YEL061C, strain CIN8 (second series), hits give low values 0.977 | locus YER015W, strain faa2, hits give low values 0.99 | locus YER016W, strain bim1, hits give low values 0.986 | locus YER111C, strain swi4, hits give low values 1 | locus YER155C, strain BEM2 (second series), hits give low values 1.01 | locus YFR010W, strain ubp6, hits give low values 0.96 | locus YGL167C, strain pmr1, hits give low values 0.992 | locus YGL173C, strain kem1, hits give low values 0.984 | locus YGL227W, strain vid30, hits give low values 0.993 | locus YGL240W, strain doc1, hits give low values 1.02 | locus YGL253W, strain hxk2, hits give low values 0.986 | locus YHR013C, strain ard1, hits give low values 0.996 | locus YHR027C, strain rpn1, hits give low values 0.981 | locus YHR030C, strain SLT2, hits give low values 0.967 | locus YHR079C, strain IRE1, hits give low values 0.971 | locus YHR142W, strain chs7, hits give low values 0.943 | locus YJL092W, strain hpr5, hits give low values 0.975 | locus YJL095W, strain BCK1 (second series), hits give low values 0.995 | locus YJL095W, strain BCK1, hits give low values 0.989 | locus YJL115W, strain asf1, hits give low values 0.971 | locus YJL129C, strain trk1, hits give low values 0.97 | locus YJL154C, strain vps35, hits give low values 0.992 | locus YJL164C, strain tpk1, hits give low values 0.979 | locus YJL166W, strain qcr8, hits give low values 0.998 | locus YJL187C, strain SWE1, hits give low values 0.99 | locus YJR066W, strain TOR1, hits give low values 0.921 | locus YKL160W, strain elf1, hits give low values 0.986 | locus YKR026C, strain gcn3, hits give low values 0.971 | locus YKR091W, strain srl3, hits give low values 0.99 | locus YLL001W, strain dnm1, hits give low values 0.968 | locus YLL026W, hits give low values 1 | locus YLL041C, strain sdh2, hits give low values 0.987 | locus YLR027C, strain aat2, hits give low values 0.988 | locus YLR113W, strain HOG1, hits give low values 1 | locus YLR221C, strain rsa3, hits give low values 0.981 | locus YLR258W, strain gsy2, hits give low values 0.996 | locus YLR262C, strain YPT6 (second series), hits give low values 1.01 | locus YLR320W, strain mms22, hits give low values 1.01 | locus YLR342W, strain FKS1, hits give low values 0.99 | locus YLR357W, strain rsc2, hits give low values 0.991 | locus YLR370C, strain arc18, hits give low values 0.986 | locus YLR384C, strain iki3, hits give low values 0.981 | locus YML120C, strain ndi1, hits give low values 0.968 | locus YMR058W, strain fet3, hits give low values 0.982 | locus YMR125W, strain sto1, hits give low values 0.992 | locus YMR129W, hits give low values 0.983 | locus YMR205C, strain PFK2, hits give low values 1.01 | locus YMR231W, strain pep5, hits give low values 0.992 | locus YNL071W, strain lat1, hits give low values 0.996 | locus YNL183C, strain NPR1, hits give low values 0.93 | locus YNL209W, strain ssb2, hits give low values 0.991 | locus YNL248C, strain rpa49, hits give low values 0.946 | locus YNL322C, strain KRE1 (second series), hits give low values 0.986 | locus YNR049C, strain mso1, hits give low values 0.985 | locus YOR001W, strain rrp6, hits give low values 0.973 | locus YOR070C, strain gyp1, hits give low values 0.993 | locus YOR080W, strain dia2, hits give low values 0.987 | locus YOR083W, strain WHI5, hits give low values 0.981 | locus YOR106W, strain vam3, hits give low values 0.982 | locus YOR231W, strain MKK1, hits give low values 0.968 | locus YOR265W, strain rbl2, hits give low values 0.99 | locus YOR270C, strain vph1, hits give low values 0.922 | locus YOR290C, strain snf2, hits give low values 0.994 | locus YPL051W, strain arl3, hits give low values 0.999 | locus YPL078C, strain atp4, hits give low values 0.978 | locus YPL106C, strain sse1, hits give low values 0.997 | locus YPL240C, strain hsp82, hits give low values 0.986 | locus YPL256C, strain CLN2, hits give low values 0.95
